Results published in PubChem BioAssay.

These molecules were tested against Neurogenic locus notch homolog protein 2 (Homo sapiens) (UniProt Q04721) (assay: small molecules binding Notch2 protein – biochemical, small-molecule microarray, 635 nm fluorescence, stem cell growth factors, primary screen (AID 1073)). Conditions: higher = more signal.
Neurogenic locus notch homolog protein 2 (Homo sapiens), sequence (Q04721 whole entry, looked up): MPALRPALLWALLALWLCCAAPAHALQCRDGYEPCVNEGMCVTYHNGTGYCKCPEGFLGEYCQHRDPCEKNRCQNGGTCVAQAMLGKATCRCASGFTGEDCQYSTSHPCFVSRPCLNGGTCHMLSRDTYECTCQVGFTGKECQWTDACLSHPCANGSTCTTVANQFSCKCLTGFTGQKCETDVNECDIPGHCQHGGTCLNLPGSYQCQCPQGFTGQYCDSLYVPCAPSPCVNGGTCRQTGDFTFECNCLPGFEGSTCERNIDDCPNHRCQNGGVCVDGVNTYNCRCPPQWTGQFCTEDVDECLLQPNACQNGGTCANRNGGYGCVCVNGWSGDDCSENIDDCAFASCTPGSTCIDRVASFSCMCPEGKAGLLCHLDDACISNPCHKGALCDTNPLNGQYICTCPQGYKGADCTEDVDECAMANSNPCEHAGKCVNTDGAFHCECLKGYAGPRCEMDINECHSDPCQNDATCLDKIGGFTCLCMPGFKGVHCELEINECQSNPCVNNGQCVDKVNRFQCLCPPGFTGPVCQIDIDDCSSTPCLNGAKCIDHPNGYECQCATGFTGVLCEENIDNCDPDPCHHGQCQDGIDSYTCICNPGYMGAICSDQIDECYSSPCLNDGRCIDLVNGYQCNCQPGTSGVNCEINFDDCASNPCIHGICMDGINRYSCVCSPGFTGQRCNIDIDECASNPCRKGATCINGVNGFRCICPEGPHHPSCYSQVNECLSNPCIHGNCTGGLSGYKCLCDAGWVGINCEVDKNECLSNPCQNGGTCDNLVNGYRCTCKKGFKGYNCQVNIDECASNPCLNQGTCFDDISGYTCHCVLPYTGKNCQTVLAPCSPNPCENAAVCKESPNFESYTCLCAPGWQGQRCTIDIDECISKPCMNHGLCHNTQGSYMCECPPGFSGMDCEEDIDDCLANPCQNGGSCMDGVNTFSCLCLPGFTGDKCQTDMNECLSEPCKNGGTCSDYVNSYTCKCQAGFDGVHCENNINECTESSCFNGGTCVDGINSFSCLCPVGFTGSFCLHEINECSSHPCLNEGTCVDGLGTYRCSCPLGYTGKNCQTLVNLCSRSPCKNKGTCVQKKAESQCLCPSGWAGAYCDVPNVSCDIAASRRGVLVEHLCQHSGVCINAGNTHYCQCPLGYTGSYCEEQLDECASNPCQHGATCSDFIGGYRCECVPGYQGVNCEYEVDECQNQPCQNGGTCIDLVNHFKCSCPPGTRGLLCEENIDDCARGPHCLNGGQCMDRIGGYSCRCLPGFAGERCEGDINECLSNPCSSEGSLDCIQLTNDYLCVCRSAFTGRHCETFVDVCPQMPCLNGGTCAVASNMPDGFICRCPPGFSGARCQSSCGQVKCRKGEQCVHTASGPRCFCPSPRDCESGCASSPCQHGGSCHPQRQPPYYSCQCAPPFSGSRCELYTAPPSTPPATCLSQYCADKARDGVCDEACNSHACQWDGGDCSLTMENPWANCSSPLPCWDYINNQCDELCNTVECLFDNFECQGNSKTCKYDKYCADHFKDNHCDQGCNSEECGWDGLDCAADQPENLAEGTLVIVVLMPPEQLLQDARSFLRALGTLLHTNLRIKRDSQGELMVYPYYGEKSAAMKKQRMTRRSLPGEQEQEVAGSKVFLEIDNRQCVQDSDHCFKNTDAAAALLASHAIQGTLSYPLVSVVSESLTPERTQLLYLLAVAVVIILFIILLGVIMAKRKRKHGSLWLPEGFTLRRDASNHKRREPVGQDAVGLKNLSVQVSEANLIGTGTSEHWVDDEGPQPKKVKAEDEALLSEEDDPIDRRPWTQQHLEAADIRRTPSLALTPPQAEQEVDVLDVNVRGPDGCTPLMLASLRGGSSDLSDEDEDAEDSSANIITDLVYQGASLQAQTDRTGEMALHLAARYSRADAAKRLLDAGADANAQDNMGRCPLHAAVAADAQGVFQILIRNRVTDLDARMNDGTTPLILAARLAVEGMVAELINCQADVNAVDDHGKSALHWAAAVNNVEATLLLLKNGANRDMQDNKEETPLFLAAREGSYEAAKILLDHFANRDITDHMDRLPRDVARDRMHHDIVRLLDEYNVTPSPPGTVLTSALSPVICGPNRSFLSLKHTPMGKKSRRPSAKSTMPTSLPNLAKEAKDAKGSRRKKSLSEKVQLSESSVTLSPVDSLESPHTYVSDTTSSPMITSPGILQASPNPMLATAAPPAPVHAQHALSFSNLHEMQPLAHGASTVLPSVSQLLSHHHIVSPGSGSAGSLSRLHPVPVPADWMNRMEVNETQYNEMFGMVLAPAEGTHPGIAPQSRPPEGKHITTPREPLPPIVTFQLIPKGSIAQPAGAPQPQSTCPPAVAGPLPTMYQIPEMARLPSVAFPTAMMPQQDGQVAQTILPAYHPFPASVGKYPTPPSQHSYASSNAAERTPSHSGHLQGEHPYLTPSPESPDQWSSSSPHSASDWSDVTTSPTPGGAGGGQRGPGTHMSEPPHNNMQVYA

Row | Structure (SMILES) | composite z-score
1 | C=CCNC(=O)[C@H]1[C@@H]2C(=O)O[C@@H](c3ccccc3)[C@@H](c3ccccc3)N2[C@@H](c2ccccc2OCCO)[C@]12C(=O)Nc1ccc(C#CCCO)cc12 | 0.119
2 | COCCCNC(=O)[C@]1(CCC(=O)OC(C)(C)C)N=C(c2ccc(OCCCO)cc2)O[C@@H]1c1ccccc1CN=[N+]=[N-] | 0.96
3 | O=C1OCCC/C=C\[C@H]2OC34C=CCN(Cc5ccccc5)C(=O)[C@H]3N(CCCO)C(=O)[C@@H]4C12 (stereo partly drawn) | -1.15
4 | CN1C(=O)C2C=CC(C(O)C3CC=CCC3)N(N(c3ccccc3)c3ccccc3)C2C1=O (stereo not drawn) | 0.172
5 | C=CCC(OC(C)=O)[C@@H]1[C@@H](N(Cc2ccc(-c3cccc(C(F)(F)F)c3)o2)C(=O)c2ccc(C)cc2)c2cc(OCCCO)ccc2N1C(=O)Cc1ccc2ccccc2c1 (stereo partly drawn) | -0.564
6 | CO[C@H]1O[C@H](CO)[C@@H](OC(=O)Nc2ccccc2)[C@H](OC(=O)Nc2ccccc2)[C@@H]1OC(=O)Nc1ccccc1 | 1.3
7 | O=C(OCc1ccccc1)C1=CCC2c3[nH]c4ccccc4c3C(=O)C1N2S(=O)(=O)c1ccccc1[N+](=O)[O-] (stereo not drawn) | 1.7
8 | C=C(CCCC)/C(=C/C[C@@H](OC(C)=O)c1ccc(OCCO)cc1)c1cnc2ccccc2c1 | 0.913
9 | COc1ccc([Si](C)(C)[C@@H]2[C@@H](CC(=O)N3CCC[C@H]3CO)O[C@]3(C(=O)N(c4ccccc4)c4ccccc43)[C@H]2C)cc1 | 0.907
10 | CC(C)NC(=O)[C@@]1(C)c2ccccc2C(=O)N(Cc2cc(C(F)(F)F)cc(C(F)(F)F)c2)[C@H]1c1ccc(CO)cc1 | -0.753
11 | CNS(=O)(=O)c1ccc(C)cc1 | 0.192
12 | O=C(c1ccccc1)N1Cc2ccccc2C[C@@]2(COC(c3ccc(OCCCO)cc3)=N2)C1=O | 1.03
13 | COc1ccc(CCNC(=O)[C@@]2(Sc3ccc(C)cc3)CC(=O)N(C3Cc4ccccc4C3)[C@@H]2c2ccc(CO)cc2I)cc1 | -0.813
14 | COc1cc2c(cc1OC)CN(C(=O)[C@@H]1[C@H]3C(=O)O[C@H](c4ccccc4)[C@H](c4ccccc4)N3[C@H](c3ccc(O)cc3)[C@@]13C(=O)Nc1ccccc13)CC2 | 0.171
15 | COc1ccc([Si](C)(C)[C@@H]2[C@@H](CCO)O[C@]3(C(=O)N(Cc4ccc(N(C=O)c5ccccc5)cc4)c4ccccc43)[C@H]2C)cc1 | 0.719
16 | COc1cc(COC(C)=O)ccc1OC(C)=O | 0.137
17 | COc1ccccc1CN1C(=O)c2ccccc2[C@@H](C(=O)NC2CC2)[C@@H]1c1ccc(CO)cc1 | 1.48
18 | CCCC[C@@H]1C[C@H]1[C@@H](NC(=O)c1ccco1)c1ccccc1C(F)(F)F | 0.967
19 | O=C1C2C=CC(C(O)c3cc(C(F)(F)F)cc(C(F)(F)F)c3)N(n3cnnc3)C2C(=O)N1Cc1ccccc1 (stereo not drawn) | 0.203
20 | CN(C)CCCCCCNC(=O)[C@H]1C[C@H]2C(=O)N3CCC[C@H]3C(=O)N2[C@H]1c1ccc(O)cc1 | 0.863
21 | O=C1O[C@H](c2ccccc2)[C@H](c2ccccc2)N2[C@H]1[C@@H](C(=O)N1CCCCCCC1)[C@]1(C(=O)Nc3ccc(C#CCCO)cc31)[C@H]2c1ccccc1OCCO | 1.72
22 | C#C[C@H](O[Si](C#Cc1ccc(Oc2ccccc2)cc1)(C(C)C)C(C)C)c1ccccc1 | 1.25
23 | COC(=O)[C@@]1(Cc2ccc(F)cc2)[C@H]2c3cc(C(=O)N(C)C)n(Cc4ccc(Cl)c(C(F)(F)F)c4)c3C[C@H]2CN1C(=O)c1ccccc1 | 1.74

Each molecule was assayed against Pro-neuregulin-1, membrane-bound isoform (Homo sapiens) (UniProt Q02297) (assay: small molecules binding neuregulin-1 protein – biochemical, small-molecule microarray, fluorescence 635/667, psychiatric disease protein project, primary screen (AID 1075;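 note: score combines 667 nm spot fluorescence with signal to noise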)). Conditions: NRG1 binding, 635 nm fluorescence, higher = more signal.
Pro-neuregulin-1, membrane-bound isoform (Homo sapiens), sequence (Q02297 whole entry, looked up, canonical isoform): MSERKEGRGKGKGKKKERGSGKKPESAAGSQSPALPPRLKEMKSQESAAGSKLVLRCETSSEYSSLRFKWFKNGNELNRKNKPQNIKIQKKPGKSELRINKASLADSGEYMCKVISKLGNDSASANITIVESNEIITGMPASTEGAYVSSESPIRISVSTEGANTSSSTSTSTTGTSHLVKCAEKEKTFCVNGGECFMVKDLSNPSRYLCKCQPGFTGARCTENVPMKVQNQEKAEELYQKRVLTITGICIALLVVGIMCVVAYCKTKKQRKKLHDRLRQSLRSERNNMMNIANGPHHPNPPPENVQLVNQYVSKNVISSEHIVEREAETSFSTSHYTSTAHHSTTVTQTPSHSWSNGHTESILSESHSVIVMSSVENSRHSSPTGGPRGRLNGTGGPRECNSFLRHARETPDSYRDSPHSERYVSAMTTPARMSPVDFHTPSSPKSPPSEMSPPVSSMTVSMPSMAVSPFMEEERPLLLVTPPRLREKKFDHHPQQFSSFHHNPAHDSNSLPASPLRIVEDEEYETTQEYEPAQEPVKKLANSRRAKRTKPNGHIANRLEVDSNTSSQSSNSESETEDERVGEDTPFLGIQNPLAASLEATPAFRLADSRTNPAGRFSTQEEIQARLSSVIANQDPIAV

Row | Structure (SMILES) | composite z-score
24 | C=CC(=C)[C@H]1Oc2ccccc2S(=O)(=O)N2CCC[C@@H]12 | -0.57
25 | C=C[C@@H](COC(=O)OC(C)(C)C)N(Cc1ccc(OC)cc1)S(=O)(=O)c1ccc(Br)cc1 | 0.142
26 | COCC(=C=CC[C@@H](O)c1cccc(OCCO)c1)C[C@@H](O)c1ccccn1 | 1.11
27 | O=C(CS)NCCCCCCNC(=O)[C@@H]1C[C@@H]2C(=O)NCC(=O)N2[C@@H]1c1cccc(OCCO)c1 | 0.668
28 | C=C(CC1([C@@H](NP(=O)(c2ccccc2)c2ccccc2)[C@H]2C[C@@H]2CCCC)CC1)c1ccccc1 | 0.896
29 | COC(=O)[C@@]1(Cc2ccc(F)cc2)[C@H]2c3cc(C(=O)N(C)C)n(Cc4cc(F)c(F)c(F)c4)c3C[C@H]2CN1C(=O)c1ccccc1 | 1.61
30 | CN(C)CCCC[C@@H]1NC(=O)[C@H]2C[C@@H](C(=O)NCCCCCCN)[C@@H](c3ccc(O)cc3)N2C1=O | 1.79
31 | CN(C)CCCCCCNC(=O)[C@H]1C[C@H]2C(=O)N[C@@H](CCCCN)C(=O)N2[C@H]1c1cccc(OCCO)c1 | 2.67
32 | CC(C)=CCCC(C)=CC(O)C1C=CC2C(=O)N(C)C(=O)C2N1Nc1ccccc1 (stereo not drawn) | 1.72
33 | CCS[C@H]1[C@@H](C(=O)O)[C@H](c2ccc(C)cc2)N(S(=O)(=O)c2ccc(C)cc2)[C@@H]1CC | 1.84
34 | CCC(CC)C(O)C1C=CC2C(=O)NC(=O)C2N1Nc1ccc(Cl)cc1Cl (stereo not drawn) | 0.971
35 | COC(=O)[C@@]1(Cc2ccc(F)cc2)[C@H]2c3cc(C(=O)N(C)C)n(Cc4ccccc4)c3C[C@H]2CN1C(=O)c1ccccc1 | 1.32
36 | C=CCNC(=O)[C@H]1[C@@H]2C(=O)O[C@@H](c3ccccc3)[C@@H](c3ccccc3)N2[C@@H](c2ccccc2OCCO)[C@]12C(=O)Nc1ccc(C#CCCO)cc12 | 0.82
37 | COCCCNC(=O)[C@]1(CCC(=O)OC(C)(C)C)N=C(c2ccc(OCCCO)cc2)O[C@@H]1c1ccccc1CN=[N+]=[N-] | 0.732
38 | O=C1OCCC/C=C\[C@H]2OC34C=CCN(Cc5ccccc5)C(=O)[C@H]3N(CCCO)C(=O)[C@@H]4C12 (stereo partly drawn) | 0.822
39 | CN1C(=O)C2C=CC(C(O)C3CC=CCC3)N(N(c3ccccc3)c3ccccc3)C2C1=O (stereo not drawn) | -0.282
40 | C=CCC(OC(C)=O)[C@@H]1[C@@H](N(Cc2ccc(-c3cccc(C(F)(F)F)c3)o2)C(=O)c2ccc(C)cc2)c2cc(OCCCO)ccc2N1C(=O)Cc1ccc2ccccc2c1 (stereo partly drawn) | -0.326
41 | CO[C@H]1O[C@H](CO)[C@@H](OC(=O)Nc2ccccc2)[C@H](OC(=O)Nc2ccccc2)[C@@H]1OC(=O)Nc1ccccc1 | 1.45

Row | Structure (SMILES) | composite z-score
42 | O=C(OCc1ccccc1)C1=CCC2c3[nH]c4ccccc4c3C(=O)C1N2S(=O)(=O)c1ccccc1[N+](=O)[O-] (stereo not drawn) | 1.65
43 | C=C(CCCC)/C(=C/C[C@@H](OC(C)=O)c1ccc(OCCO)cc1)c1cnc2ccccc2c1 | 0.952
44 | COc1ccc([Si](C)(C)[C@@H]2[C@@H](CC(=O)N3CCC[C@H]3CO)O[C@]3(C(=O)N(c4ccccc4)c4ccccc43)[C@H]2C)cc1 | 0.0499
45 | CC(C)NC(=O)[C@@]1(C)c2ccccc2C(=O)N(Cc2cc(C(F)(F)F)cc(C(F)(F)F)c2)[C@H]1c1ccc(CO)cc1 | 0.353
46 | CNS(=O)(=O)c1ccc(C)cc1 | -0.0687
47 | O=C(c1ccccc1)N1Cc2ccccc2C[C@@]2(COC(c3ccc(OCCCO)cc3)=N2)C1=O | 0.0612
48 | COc1ccc(CCNC(=O)[C@@]2(Sc3ccc(C)cc3)CC(=O)N(C3Cc4ccccc4C3)[C@@H]2c2ccc(CO)cc2I)cc1 | 1.54
49 | COc1cc2c(cc1OC)CN(C(=O)[C@@H]1[C@H]3C(=O)O[C@H](c4ccccc4)[C@H](c4ccccc4)N3[C@H](c3ccc(O)cc3)[C@@]13C(=O)Nc1ccccc13)CC2 | 1.03
50 | COc1ccc([Si](C)(C)[C@@H]2[C@@H](CCO)O[C@]3(C(=O)N(Cc4ccc(N(C=O)c5ccccc5)cc4)c4ccccc43)[C@H]2C)cc1 | 0.508
51 | COc1cc(COC(C)=O)ccc1OC(C)=O | 0.14
52 | COc1ccccc1CN1C(=O)c2ccccc2[C@@H](C(=O)NC2CC2)[C@@H]1c1ccc(CO)cc1 | 1.12
53 | CCCC[C@@H]1C[C@H]1[C@@H](NC(=O)c1ccco1)c1ccccc1C(F)(F)F | 0.382
54 | O=C1C2C=CC(C(O)c3cc(C(F)(F)F)cc(C(F)(F)F)c3)N(n3cnnc3)C2C(=O)N1Cc1ccccc1 (stereo not drawn) | 0.339
55 | CN(C)CCCCCCNC(=O)[C@H]1C[C@H]2C(=O)N3CCC[C@H]3C(=O)N2[C@H]1c1ccc(O)cc1 | 0.854
56 | O=C1O[C@H](c2ccccc2)[C@H](c2ccccc2)N2[C@H]1[C@@H](C(=O)N1CCCCCCC1)[C@]1(C(=O)Nc3ccc(C#CCCO)cc31)[C@H]2c1ccccc1OCCO | 2.85
57 | C#C[C@H](O[Si](C#Cc1ccc(Oc2ccccc2)cc1)(C(C)C)C(C)C)c1ccccc1 | 0.206
58 | COC(=O)[C@@]1(Cc2ccc(F)cc2)[C@H]2c3cc(C(=O)N(C)C)n(Cc4ccc(Cl)c(C(F)(F)F)c4)c3C[C@H]2CN1C(=O)c1ccccc1 | 1.83
